Out of some 5,500 compounds screened, about 2,000 (36%) were called active. Not shown: some 18% with an inconclusive outcome. The list shows a part of the results. Values without a mark were called inactive. Cut-off read from the data, not from the text of the source: active = normalized growth mostly below about 0.91 (no sharp cut-off); inconclusive = no clear call, values can overlap the other calls; inactive = mostly above about 0.92.
Assay: chemical genetic growth profiling, strain panel (AID 1159580);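 note: tested at 20 µM; growth read once vehicle control cultures reached saturation at 30 °C; 1 = growth at the plate median or of vehicle wells; lower values mean less growth of the strain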
Settings: growth OD

**Q.** What does the source list for `O=C(O)CCOc1ccc(Cl)cc1`?
**A.** normalized growth (S. cerevisiae deletion strains, locus YAL013W, strain DEP1, active compounds read low): 0.956; normalized growth (S. cerevisiae deletion strains, locus YBR229C, strain ROT2, active compounds read low): 0.795 (active); normalized growth (S. cerevisiae deletion strains, locus YCL061C, strain MRC1, active compounds read low): 0.825 (active); normalized growth (S. cerevisiae deletion strains, locus YDL101C, strain DUN1, active compounds read low): 0.901; normalized growth (S. cerevisiae deletion strains, locus YDL134C, strain PPH21, active compounds read low): 1; normalized growth (S. cerevisiae deletion strains, locus YEL061C, strain CIN8, active compounds read low): 0.999; normalized growth (S. cerevisiae deletion strains, locus YGR078C, strain PAC10, active compounds read low): 0.753 (active); normalized growth (S. cerevisiae deletion strains, locus YHR030C, strain SLT2, active compounds read low): 1.01; normalized growth (S. cerevisiae deletion strains, locus YHR087W, strain rtc3, active compounds read low): 0.729 (active); normalized growth (S. cerevisiae deletion strains, locus YJL187C, strain SWE1, active compounds read low): 0.837 (active); normalized growth (S. cerevisiae deletion strains, locus YJR043C, strain POL32, active compounds read low): 0.913 (active); normalized growth (S. cerevisiae deletion strains, locus YJR075W, strain HOC1, active compounds read low): 0.64 (active); normalized growth (S. cerevisiae deletion strains, locus YKL190W, strain CNB1, active compounds read low): 1; normalized growth (S. cerevisiae deletion strains, locus YLR039C, strain RIC1, active compounds read low): 0.979; normalized growth (S. cerevisiae deletion strains, locus YLR058C, strain SHM2 (second series), active compounds read low): 0.904 (active); normalized growth (S. cerevisiae deletion strains, locus YLR085C, strain ARP6, active compounds read low): 1; normalized growth (S. cerevisiae deletion strains, locus YLR262C, strain YPT6, active compounds read low): 0.993; normalized growth (S. cerevisiae deletion strains, locus YML094W, strain GIM5, active compounds read low): 1.01; normalized growth (S. cerevisiae deletion strains, locus YMR219W, strain ESC1, active compounds read low): 0.838 (active); normalized growth (S. cerevisiae deletion strains, locus YMR263W, strain SAP30, active compounds read low): 0.859 (active); normalized growth (S. cerevisiae deletion strains, locus YMR307W, strain GAS1, active compounds read low): 0.895; normalized growth (S. cerevisiae deletion strains, locus YNL153C, strain GIM3, active compounds read low): 0.793 (active); normalized growth (S. cerevisiae deletion strains, locus YNL298W, strain CLA4 (second series), active compounds read low): 1.03; normalized growth (S. cerevisiae deletion strains, locus YNL322C, strain KRE1, active compounds read low): 0.9 (active); normalized growth (S. cerevisiae deletion strains, locus YNR030W, strain Alg12, active compounds read low): 1; normalized growth (S. cerevisiae deletion strains, locus YPL055C, strain LGE1, active compounds read low): 0.763 (active); normalized growth (S. cerevisiae deletion strains, locus YPL241C, strain CIN2, active compounds read low): 0.954; normalized growth (S. cerevisiae deletion strains, locus YPR135W, strain CTF4, active compounds read low): 1.11; normalized growth (S. cerevisiae strains, strain wild type, active compounds read low): 1.01

From PubChem BioAssay AID1159580 (chemical genetic matrix, 2015)
